Screening data from PubChem BioAssay.
A selection: hits, their analogues and other compounds. The true share with any hit is near 18%.
IL-1B inflam inh: inflammasome signaling inhibition, IL-1 beta readout. THP-1 LPS/ATP IL-1B secretion, AlphaLISA, 16 h; hits give low values. activity change, % at 57.5 µM. actives 4.7% (n = 360,000). AID 743279; in the data active = activity change below about -50%; inconclusive = mostly about -30% to -49%; note: % is set by controls: 0 for no effect and ±100 for the full control effect
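Secreted IL-1B measured by AlphaLISA bead assay after 16 h compound exposure of THP-1 cells; compounds (final up to 57.5 uM) added 1 h before LPS (250 ng/mL) and ATP (1.25 mM) stimulation; lower signal means less secretion.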
TDP1 block: blocks human tyrosyl-DNA phosphodiesterase 1 | Q9NUW8 | recombinant TDP1, AlphaScreen DNA substrate cleavage | Potency, µM (top dose mostly 130 µM), inactives show at the top dose activity change, negative = inhibition, most hits filed as inhibitors | actives 0.28% (n = 350,000); note: potency is the fitted concentration of half-maximal effect; % is set by controls: 0 for no effect and ±100 for the full control effect; nearly all actives have a fitted effect of over 40% in size
Target sequence (Q9NUW8 whole entry, looked up): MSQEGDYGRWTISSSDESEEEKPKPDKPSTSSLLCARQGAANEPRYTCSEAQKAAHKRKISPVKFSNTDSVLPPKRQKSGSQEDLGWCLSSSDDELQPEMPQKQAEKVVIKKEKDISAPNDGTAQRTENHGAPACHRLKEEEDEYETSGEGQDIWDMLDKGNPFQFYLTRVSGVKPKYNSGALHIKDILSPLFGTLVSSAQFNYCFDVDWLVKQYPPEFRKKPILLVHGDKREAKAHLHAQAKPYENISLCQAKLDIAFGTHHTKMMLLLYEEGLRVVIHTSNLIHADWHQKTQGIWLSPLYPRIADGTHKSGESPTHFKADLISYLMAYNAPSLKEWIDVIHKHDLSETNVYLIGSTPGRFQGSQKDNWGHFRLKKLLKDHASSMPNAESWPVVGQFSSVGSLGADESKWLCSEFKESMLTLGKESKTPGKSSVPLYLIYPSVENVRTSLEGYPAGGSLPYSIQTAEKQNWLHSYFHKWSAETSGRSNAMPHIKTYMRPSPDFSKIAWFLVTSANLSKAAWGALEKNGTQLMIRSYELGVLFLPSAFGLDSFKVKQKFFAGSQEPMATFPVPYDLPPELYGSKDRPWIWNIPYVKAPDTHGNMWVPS
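Here, a 5' biotin and 3' phosphotyrosine-FITC DNA oligonucleotide reports Tdp1 activity: intact substrate bridges AlphaScreen beads, while cleavage leaves a 3' phosphate and drops signal. All incubations at room temperature.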
TGFb inhibitor: inhibitors of TGF-b signaling; HepG2 CAGA-GFP TGF-b/SMAD3 reporter, GFP fluorescence, 18 h; TGF-beta stimulated, 500 pg/mL final; Potency, µM (top dose mostly 46.1 µM), for the others: top-dose activity, negative = inhibition, most hits filed as inhibitors; actives 1.2% (n = 410,000); note: potency is the fitted concentration of half-maximal effect; % is set by controls: 0 for no effect and ±100 for the full control effect; nearly all actives have a fitted effect of over 65% in size
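HEPG2 CAGA-GFP reporter cells (1000/well, DMEM with 1% FBS) received compounds, then recombinant TGF-beta at 500 pg/mL final for 18 hours at 37 degrees C. Per-cell GFP summed per well was normalised to unstimulated and stimulated DMSO controls before curve fitting.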
DT40 TDP1 no CPT: qHTS for Inhibitors of human tyrosyl-DNA phosphodiesterase 1 (TDP1): qHTS in cells in absence of CPT | actives 15% (n = 420,000) | DT40 Tdp1-/- hTDP1 cells, no CPT, ATP luminescence, 48 h | AID 686978, 2013 | Potency, µM (series often up to 46.2 µM), for inactives: at the highest dose activity change, negative = growth inhibition, actives largely listed as inhibitors; note: potency is the fitted concentration of half-maximal effect; % is set by controls: 0 for no effect and ±100 for the full control effect; nearly all actives have a fitted effect of over 55% in size
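Cells were dispensed at 400 per well, compounds added by pin tool, plates incubated ≥48 hr at 37 °C, then CellTiter-Glo added for 30 min at room temperature before luminescence reading. Line: DT40 Tdp1-/- complemented with hTDP1; camptothecin omitted.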
TDP1 cell CPT: growth inhibition of DT40 Tdp1-/-;hTDP1 cells with camptothecin (screen for TDP1 inhibitors). chicken DT40 Tdp1-/-;hTDP1 cells + 20 nM CPT, ATP luminescence, 48 h. Potency, µM (highest dose often 46.2 µM), without a hit: at the highest dose activity change, negative = growth inhibition, most hits filed as inhibitors. actives 12% (n = 420,000); note: potency is the fitted concentration of half-maximal effect; % is set by controls: 0 for no effect and ±100 for the full control effect; nearly all actives have a fitted effect of over 55% in size
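Chicken DT40 Tdp1-/- cells complemented with human TDP1, 400 cells/well, exposed to compounds plus 20 nM camptothecin for at least 48 h at 37 C; viability read as ATP content by CellTiter-Glo luminescence.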
HepG2 tox: kills HepG2 cells in TGF-b inhibitor counter-screen. HepG2 CAGA-GFP viability, ATP luminescence, 18 h. Potency, µM (highest dose often 46.1 µM), without a hit: at the top dose activity change, negative = cytotoxicity, actives largely listed as cytotoxic. actives 0.76% (n = 410,000). AID 588856; note: potency is the fitted concentration of half-maximal effect
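CellTiter-Glo luminescence gave cytotoxicity after 18 hours at 37 degrees C. The cells were HepG2 CAGA-GFP in 1% FBS DMEM, stimulated with 500 pg/mL TGF-beta after compound addition. %Activity was normalised to no-cell wells (complete cell-killing) and DMSO (no toxicity), and curves were fitted and classified.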
* = called active by the depositor; i = inactive; ? = inconclusive; . = no result shown; [ ] = dose if it differs, or a comment. Unless noted, calls come from the whole dose curve; as a rule, active = well fitted curve in the direction sought with a large enough effect; inconclusive = small, poorly fitted or top-dose-only effect, or another doubt; inactive = no such curve, though single readings can be large; an effect the other way counts as inactive or inconclusive.

SMILES | IL-1B inflam inh | TDP1 block | TGFb inhibitor | DT40 TDP1 no CPT | TDP1 cell CPT | HepG2 tox
CC[C@@H](NCCCn1cnc2c(SC)ncnc21)c1ccccc1 | 0.4 | . | -23.1% | ? | 16.4µM* | -32.3%
CCN(CC)c1ccc(NC(=O)CCCN2C(=O)C(c3ccccc3)Oc3cccnc32)c(C)c1 (stereo not given) | . | -7.7% | 3.8% | 10.3µM* | 18.4µM* | -18.7%
COc1ccc(C(C(=O)NCC2CCCO2)N(Cc2cccs2)C(=O)c2snc(C(N)=O)c2N)cc1 (stereo not given) | 9.7 | . | 4.6% | 10.3µM* | 16.4µM* | 8.1%
Nc1nonc1C(=O)NCCNCc1ccccc1OCc1ccc(F)cc1 | -29.5 | 3.9% | -4.0% | 16.4µM* | 23.1µM* | -30.8%
CN(C)CCN(C(=O)c1ccc2c(c1)CCCC2)c1nc2cc3c(cc2s1)OCCO3 | -57.7* | 2.1% | -22.0% | 29.1µM* | ? | -28.9%
CC(=O)[C@@H]1[C@@H](C(=O)c2ccccc2)[C@]2(C(=O)Nc3ccccc32)[C@H]2C=Cc3cc(F)ccc3N12 | 0.0 | 0.0% | 0.8% | 18.4µM* | 23.1µM* | -11.5%
Cn1nccc1C(=O)N1CCCC(Nc2ccc(F)cc2)C1 (stereo not given) | -1.0 | 3.1% | 1.4% | 21.8% | 7.1% | -9.9%
C=C(C)C(=O)Nc1cccc(C2=NOC3(C2)C[C@@H](C(N)=O)N(C(=O)/C=C/C=C/C)C3)c1 (stereo not given in full) | -5.4 | 35.5µM* | 0.1% | 0.7% | -8.4% | 1.9%
C[C@H]1CN(S(=O)C(C)(C)C)[C@H](CCO)/C1=C\c1ccccc1 (stereo not given in full) | 7.6 | . | -9.2% | -1.7% | -1.7% | -12.6%
Cc1cccc(C(=O)Nc2ccc(C(=O)OCc3cc(=O)n4c(C)csc4n3)cc2)c1 | . | -13.8% | ? | 16.4µM* | ? | -50.1%
CC(=O)Nc1ccc(OCCCNC(=O)c2c(-c3ccccc3)noc2C)cc1 | 13.3 | 2.7% | 16.5% | 14.6µM* | ? | -1.4%
O=C(c1ccccc1)[C@@H]1[C@@H](C(=O)c2ccc(F)cc2)[C@@]2(C(=O)Nc3ccccc32)[C@H]2c3ccccc3C=CN12 | ? | 5.5% | -25.2% | 14.6µM* | 23.1µM* | 3.2%
CCOC(=O)C1CCN(C(=O)COC(=O)CSc2ccc(C(N)=O)cc2[N+](=O)[O-])CC1 | i | 1.7% | 0.5% | -3.7% | -2.7% | 18.1%
CCN(CC)Cc1cc(Oc2ccc(O)c(CN(CC)CC)c2)ccc1O | -72.1* | . | -2.2% | 23.1µM* | 20.6µM* | -33.9%
COc1cc(OC)c(N(C)S(=O)(=O)c2cccc(C(=O)Nc3nccs3)c2)cc1Cl | -13.9 | 0.3% | 0.0% | 18.4µM* | ? | -20.1%
COc1cc2nc(C3CCC3)n(NC(=O)c3ccco3)c(=O)c2cc1OC | -57.3* | -2.8% | -6.0% | 2.9% | 0.6% | -2.9%
COc1cnc(-c2ccccn2)nc1Sc1ccc(C)cc1 | 26.6 | 8.1% | -17.4% | 3.26µM* | 5.17µM* | -30.5%
O=C(NNC(=O)c1ccc(Cl)cc1Cl)c1cnccn1 | 29.3 | . | 9.4% | 25.9µM* | ? | 8.2%
Cc1ccc(C2=NN(CC(=O)NCCC(C)C)C(=O)CC2)cc1 | 0.0 | 2.6% | -8.4% | -1.1% | -13.1% | -5.4%
CCOC(=O)c1[nH]c(C)c(CCC(=O)N2CCN(c3ccc(OC)cc3)CC2)c1C | . | 8.1% | -3.6% | ? | -20.8% | 4.3%
O=C(COc1ccc(F)cc1F)N1CCCCCCC1 | 6.9 | 1.4% | 3.1% | ? | -5.1% | 7.8%
O=C(CSc1nc2ccccc2nc1Cc1ccc(Cl)cc1)Nc1ccc2c(c1)OCO2 | . | 5.4% | -28.9% | -3.3% | -13.4% | -7.1%
OCc1ccccc1N=c1ssnc1Cl | . | 3.9% | . | . | . | .
NS(=O)(=O)c1ccc2nc(NC(=O)Nc3ccccc3F)sc2c1 | ? | 7.6% | -6.4% | 8.2µM* | ? | -9.9%
CCN1CCN(c2ncnc3sc(C)c(-c4ccccc4)c23)CC1 | -5.1 | 5.1% | -7.6% | ? | -20.9% | -17.1%
SMILES | IL-1B inflam inh | TDP1 block | TGFb inhibitor | DT40 TDP1 no CPT | TDP1 cell CPT | HepG2 tox
Cn1nnnc1Sc1ncnc2scc(-c3cccs3)c12 | . | . | ? | . | . | -106.8%
Cc1ccc(C)n1-c1nnc(N2CCCC(C(=O)NCc3cccc(Br)c3)C2)s1 (stereo not given) | . | 7.6% | ? | ? | ? | -36.2%
Cc1ccccc1NC(=O)c1ccccn1 | -1.9 | 8.2% | 0.8% | -0.4% | ? | 7.3%
Cc1nc2nc(C)c(CCC(=O)NC(C)c3ccc4c(c3)OCCO4)c(C)n2n1 (stereo not given) | 12.7 | -2.0% | -7.7% | 3.6% | 1.1% | 6.2%
Cc1ccc(C2(O)C(=O)c3ccccc3C2=O)c(O)c1C | -10.5 | 50.1µM* | 33.1% | ? | ? | 17.3%
Cn1ccc2c(N3c4ccccc4CCc4ccccc43)cc3c(c21)C1CCC3C1 (stereo not given) | -16.3 | . | ? | 5.17µM* | 2.31µM* | -7.1%
O=C(c1cc(S(=O)(=O)N2CCN(c3ccccc3)CC2)ccc1Cl)N1CCCC(C(F)(F)F)C1 (stereo not given) | -8.2 | . | -24.9% | ? | 14.6µM* | -11.7%
